PubChem BioAssay (NCATS)
Results filed as inconclusive are left out. The source made the active and inactive calls. The call rests on the fitted dose curve; in most records, active means well fitted curve in the direction sought with a large enough effect in the signal ratio, with a control signal flat (not every such curve was filed as active); inconclusive means small, poorly fitted or top-dose-only effect, or effect the other way, or a change in a side signal; inactive means no such curve, though single readings can be large or run the other way; the % refers to the signal ratio.

molecular target: Peroxisome proliferator-activated receptor gamma (Homo sapiens) (UniProt P37231); assay: qHTS assay for small molecule agonists of peroxisome proliferator-activated receptor gamma signaling (AID 588536); details: HEK293 PPARg-UAS-bla, beta-lactamase ratio, 16 h, percent of rosiglitazone response, DMSO as zero; series mostly up to 76.7 µM
Excerpt: NIH Chemical Genomics Center [NCGC] U.S. Environmental Protection Agency [EPA] National Institutes of Environmental Health Sciences [NIEHS] National Toxicology Program [NTP] NCGC Assay Overview The Peroxisome proliferator-activated receptors (PPARs) are lipid-activated transcription factors of the nuclear receptor superfamily with three distinct subtypes namely PPAR alpha, PPAR delta (also called PPAR beta) and PPAR gamma. All these subtypes heterodimerizes with Retinoid X receptor (RXR) and these heterodimers regulate transcription of various genes. PPAR-gamma (glitazone receptor) agonists have been used in the treatment of type 2 diabetes and dyslipidaemia. It is involved in the regulation of glucose and lipid metabolism. PPAR-gamma activates certain genes like Paraoxonase 1 which is responsible for hydrolyzing organophosphates. PPAR-gamma agonists may also be therapeutically important in the treatment of coronary artery disease, obesity and cancer and atherosclerosis.
NCGC Assay Protocol Summary Using a beta-lactamase reporter-gene under control of Peroxisome Proliferator-Activated-gamma (PPAR-gamma) response element, a cell-based assay [GeneBLAzer PPAR-gamma-UAS-bla assay developed by Invitrogen] was used to measure PPAR-gamma ligands signaling. GeneBLAzer PPAR-gamma-UAS-bla-HEK293 cells were used with assay medium containing 1% charcoal/dextran treated FBS. The assay was performed in clear bottom black Greiner 1536-well plates. Rosiglitazone was used in the screen as the positive control. Library compounds were measured for their ability to stimulate the reporter gene activity. Compounds were screened in a titration series in 1536-well format. The fluorescence intensity (405 nm excitation, 460/530 nm emission) was measured using an EnVision plate reader. Data was normalized relative to Rosiglitazone control (2 uM, 100%), and DMSO only wells (basal, 0%). Concentration-response titration points for each compound were fitted to the Hill equation yielding concentrations of half-maximal stimulation (EC50) and maximal response (efficacy) values. qHTS protocol for PPAR-gamma beta-lactamase assay in agonist mode [Step] [Parameter] [Value] [Description] 1. Reagent; 6 uL; 3000 cells/well 2. Incubation; 37 C for 6 - 6.5 hrs 3. Compounds; 23 nL; 0.59 nM to 92 uM 4. Controls (Rosiglitazone); 23 nL, - One column with dose response, start 19 uM, 1:3 dilutions in duplicates - Final concentrations of 2 uM and 0.5 uM in two columns 5. Incubation; 37 C for 16 hrs 6. Detection reagent; 1 uL of CCF4-dye 7. Incubation; RT for 2 hrs 8. Detection; Fluorescence; Envision plate reader

Chain of Peroxisome proliferator-activated receptor gamma (Homo sapiens) (P37231 whole entry, looked up): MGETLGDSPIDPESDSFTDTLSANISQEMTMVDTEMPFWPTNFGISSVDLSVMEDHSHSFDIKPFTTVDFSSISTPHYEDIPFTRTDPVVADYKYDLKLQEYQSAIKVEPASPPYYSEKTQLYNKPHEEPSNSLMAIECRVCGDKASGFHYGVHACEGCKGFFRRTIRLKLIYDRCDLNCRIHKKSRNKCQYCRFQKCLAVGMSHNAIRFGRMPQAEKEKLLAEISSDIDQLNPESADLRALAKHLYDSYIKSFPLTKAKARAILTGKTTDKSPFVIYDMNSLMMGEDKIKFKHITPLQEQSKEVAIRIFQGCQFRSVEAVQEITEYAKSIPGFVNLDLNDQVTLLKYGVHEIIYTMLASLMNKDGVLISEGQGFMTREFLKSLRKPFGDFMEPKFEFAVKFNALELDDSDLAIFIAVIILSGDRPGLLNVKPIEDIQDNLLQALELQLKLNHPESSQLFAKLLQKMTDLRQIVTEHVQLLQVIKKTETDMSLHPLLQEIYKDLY

| SMILES | outcome |
| --- | --- |
| NC(N)=NC(N)=NCCc1ccccc1 | inactive |
| Cc1nnc(NS(=O)(=O)c2ccc(N)cc2)s1 | inactive |
| S=P(N1CC1)(N1CC1)N1CC1 | inactive |
| O=C(N[C@H](CO)[C@H](O)c1ccc([N+](=O)[O-])cc1)C(Cl)Cl | inactive |
| CC[C@H](C)C(=O)O[C@H]1C[C@@H](C)C=C2C=C[C@H](C)[C@H](CC[C@@H]3C[C@@H](O)CC(=O)O3)[C@H]21 | inactive |
| NNC(=O)c1ccncc1 | inactive |
| OC(Cn1cncn1)(Cn1cncn1)c1ccc(F)cc1F | inactive |
| Cc1cc(NS(=O)(=O)c2ccc(N)cc2)no1 | inactive |
| COc1ccc2cc3[n+](cc2c1OC)CCc1cc2c(cc1-3)OCO2 | inactive |
| CC1=NN(c2ccccc2)C(=O)C1 | inactive |
| Cc1ccnc2c1NC(=O)c1cccnc1N2C1CC1 | inactive |
| O=C(O)c1cc(=O)[nH]c(=O)[nH]1 | inactive |
| C[C@]12C=CC(=O)C=C1CC[C@@H]1[C@@H]2C(=O)C[C@@]2(C)[C@H]1CC[C@]2(O)C(=O)CO | inactive |
| Cc1ncc([N+](=O)[O-])n1CCO | inactive |
| N[C@@H](Cc1ccc(O)c(O)c1)C(=O)O | inactive |
| Cc1noc(NS(=O)(=O)c2ccc(N)cc2)c1C | inactive |
